# Measurements from the supplement of paper PMC11732987, “Enantioselective OTUD7B fragment discovery through chemoproteomics screening and high-throughput optimisation” (Communications Chemistry, 2025).
# Unmarked numbers belong to inactive results.
# Columns and labels:
# Test in all cases: log2 ratio of Biotin-Ahx-Ub-VS probe labelling (fragment/DMSO); higher = less target engagement (more negative = stronger competition), active = hit call of the paper (q ≤ 0.05, log2 ratio ≤ -1)
# Conditions in all cases: compound concentration: 200 uM; treatment time: 3 h
# [1] = target: T1, USP19 (UniProt O94966)
# T1 sequence (whole entry): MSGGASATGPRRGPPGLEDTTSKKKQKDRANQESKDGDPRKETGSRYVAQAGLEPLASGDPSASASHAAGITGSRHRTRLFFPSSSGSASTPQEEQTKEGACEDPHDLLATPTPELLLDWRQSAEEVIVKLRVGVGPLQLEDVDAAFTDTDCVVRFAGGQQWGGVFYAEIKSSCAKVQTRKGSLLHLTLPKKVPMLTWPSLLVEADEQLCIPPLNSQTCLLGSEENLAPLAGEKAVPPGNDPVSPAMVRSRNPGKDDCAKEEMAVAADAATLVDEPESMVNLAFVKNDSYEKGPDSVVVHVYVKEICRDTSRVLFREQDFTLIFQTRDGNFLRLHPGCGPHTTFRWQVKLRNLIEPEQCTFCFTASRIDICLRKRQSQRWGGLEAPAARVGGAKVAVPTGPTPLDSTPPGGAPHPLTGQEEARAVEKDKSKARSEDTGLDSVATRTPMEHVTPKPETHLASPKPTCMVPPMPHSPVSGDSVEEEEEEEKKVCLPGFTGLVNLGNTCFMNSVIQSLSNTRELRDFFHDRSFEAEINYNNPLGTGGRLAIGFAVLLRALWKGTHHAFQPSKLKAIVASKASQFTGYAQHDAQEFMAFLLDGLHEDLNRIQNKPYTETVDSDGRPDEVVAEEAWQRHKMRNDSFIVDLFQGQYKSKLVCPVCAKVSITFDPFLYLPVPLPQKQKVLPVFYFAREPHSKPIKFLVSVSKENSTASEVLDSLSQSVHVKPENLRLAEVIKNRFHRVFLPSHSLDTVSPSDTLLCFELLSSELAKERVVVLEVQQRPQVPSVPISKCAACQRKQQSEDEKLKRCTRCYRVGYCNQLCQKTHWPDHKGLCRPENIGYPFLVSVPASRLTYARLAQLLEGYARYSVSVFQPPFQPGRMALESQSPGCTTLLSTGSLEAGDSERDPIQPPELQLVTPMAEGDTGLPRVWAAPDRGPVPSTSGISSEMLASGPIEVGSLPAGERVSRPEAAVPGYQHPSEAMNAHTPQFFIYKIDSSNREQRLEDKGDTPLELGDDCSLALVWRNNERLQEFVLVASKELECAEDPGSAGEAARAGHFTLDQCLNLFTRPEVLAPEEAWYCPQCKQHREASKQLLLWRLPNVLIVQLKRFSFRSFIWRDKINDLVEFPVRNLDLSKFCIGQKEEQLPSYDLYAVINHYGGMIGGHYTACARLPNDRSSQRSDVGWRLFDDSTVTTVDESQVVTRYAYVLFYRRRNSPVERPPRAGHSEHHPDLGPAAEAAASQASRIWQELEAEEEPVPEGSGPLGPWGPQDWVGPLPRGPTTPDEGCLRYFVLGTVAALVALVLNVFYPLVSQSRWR
# How it was run: (§1)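 Each value is an average log2 ratio of fragment to vehicle, tested by unpaired t-test. The underlying Spectronaut label-free quantities were global-median-normalised, and only proteins with ≥2 unique peptides were included. Triplicate HEK293T lysate samples (495 µg) were exposed to fragment at 200 µM or vehicle for 3 h, then to Biotin-Ahx-Ub-VS at 0.5 µM final for 1 h, before NeutrAvidin enrichment of labelled DUBs, LysC and trypsin digestion, and diaPASEF LC-MS/MS.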
# [2] = target: T2, USP22 (UniProt Q9UPT9)
# T2 sequence (whole entry): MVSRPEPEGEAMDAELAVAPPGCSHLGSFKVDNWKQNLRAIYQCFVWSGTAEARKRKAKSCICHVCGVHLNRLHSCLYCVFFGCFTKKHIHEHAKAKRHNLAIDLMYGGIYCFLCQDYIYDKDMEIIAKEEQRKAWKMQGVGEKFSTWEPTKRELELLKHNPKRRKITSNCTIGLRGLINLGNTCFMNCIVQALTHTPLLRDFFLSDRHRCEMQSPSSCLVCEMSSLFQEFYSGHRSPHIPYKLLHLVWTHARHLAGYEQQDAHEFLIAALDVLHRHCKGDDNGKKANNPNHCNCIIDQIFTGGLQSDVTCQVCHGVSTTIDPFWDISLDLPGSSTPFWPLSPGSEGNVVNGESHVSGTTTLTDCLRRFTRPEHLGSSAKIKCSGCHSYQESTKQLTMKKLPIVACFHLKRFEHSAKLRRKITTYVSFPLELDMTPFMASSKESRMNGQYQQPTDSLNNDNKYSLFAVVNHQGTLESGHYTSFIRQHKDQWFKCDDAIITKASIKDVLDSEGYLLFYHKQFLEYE
# How it was run: as §1
# [3] = target: USP24 (UniProt Q9UPU5)
# How it was run: as §1
# [4] = target: T3, USP25 (UniProt Q9UHP3)
# T3 sequence (whole entry): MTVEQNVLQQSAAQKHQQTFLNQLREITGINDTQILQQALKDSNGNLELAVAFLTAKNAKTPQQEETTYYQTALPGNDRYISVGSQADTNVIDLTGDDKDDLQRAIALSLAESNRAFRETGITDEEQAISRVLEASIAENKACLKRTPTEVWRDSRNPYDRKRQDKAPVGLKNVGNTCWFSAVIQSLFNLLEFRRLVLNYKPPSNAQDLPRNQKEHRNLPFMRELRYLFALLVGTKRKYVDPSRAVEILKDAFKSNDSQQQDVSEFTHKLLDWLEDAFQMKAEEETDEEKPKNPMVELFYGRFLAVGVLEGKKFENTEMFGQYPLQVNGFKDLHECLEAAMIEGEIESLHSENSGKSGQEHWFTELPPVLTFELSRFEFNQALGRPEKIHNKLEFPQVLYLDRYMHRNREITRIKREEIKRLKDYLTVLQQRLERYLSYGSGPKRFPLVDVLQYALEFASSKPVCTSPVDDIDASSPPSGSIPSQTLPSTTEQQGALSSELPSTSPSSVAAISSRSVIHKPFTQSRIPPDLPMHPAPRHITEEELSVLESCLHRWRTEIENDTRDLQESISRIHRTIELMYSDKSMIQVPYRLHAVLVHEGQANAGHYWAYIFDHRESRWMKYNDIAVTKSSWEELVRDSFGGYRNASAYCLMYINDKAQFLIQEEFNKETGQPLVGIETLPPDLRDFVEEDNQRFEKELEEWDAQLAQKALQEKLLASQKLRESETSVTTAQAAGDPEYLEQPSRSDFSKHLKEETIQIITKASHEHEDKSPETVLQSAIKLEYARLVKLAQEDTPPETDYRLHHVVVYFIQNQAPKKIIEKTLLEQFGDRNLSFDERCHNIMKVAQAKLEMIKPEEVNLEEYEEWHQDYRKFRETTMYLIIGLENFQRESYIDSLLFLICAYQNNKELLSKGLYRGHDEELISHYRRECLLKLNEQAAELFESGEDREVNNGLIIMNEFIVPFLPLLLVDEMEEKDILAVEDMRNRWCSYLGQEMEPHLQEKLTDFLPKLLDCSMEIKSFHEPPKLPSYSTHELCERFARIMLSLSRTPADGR
# How it was run: as §1
# [5] = target: T4, USP28 (UniProt Q96RU2)
# T4 sequence (whole entry): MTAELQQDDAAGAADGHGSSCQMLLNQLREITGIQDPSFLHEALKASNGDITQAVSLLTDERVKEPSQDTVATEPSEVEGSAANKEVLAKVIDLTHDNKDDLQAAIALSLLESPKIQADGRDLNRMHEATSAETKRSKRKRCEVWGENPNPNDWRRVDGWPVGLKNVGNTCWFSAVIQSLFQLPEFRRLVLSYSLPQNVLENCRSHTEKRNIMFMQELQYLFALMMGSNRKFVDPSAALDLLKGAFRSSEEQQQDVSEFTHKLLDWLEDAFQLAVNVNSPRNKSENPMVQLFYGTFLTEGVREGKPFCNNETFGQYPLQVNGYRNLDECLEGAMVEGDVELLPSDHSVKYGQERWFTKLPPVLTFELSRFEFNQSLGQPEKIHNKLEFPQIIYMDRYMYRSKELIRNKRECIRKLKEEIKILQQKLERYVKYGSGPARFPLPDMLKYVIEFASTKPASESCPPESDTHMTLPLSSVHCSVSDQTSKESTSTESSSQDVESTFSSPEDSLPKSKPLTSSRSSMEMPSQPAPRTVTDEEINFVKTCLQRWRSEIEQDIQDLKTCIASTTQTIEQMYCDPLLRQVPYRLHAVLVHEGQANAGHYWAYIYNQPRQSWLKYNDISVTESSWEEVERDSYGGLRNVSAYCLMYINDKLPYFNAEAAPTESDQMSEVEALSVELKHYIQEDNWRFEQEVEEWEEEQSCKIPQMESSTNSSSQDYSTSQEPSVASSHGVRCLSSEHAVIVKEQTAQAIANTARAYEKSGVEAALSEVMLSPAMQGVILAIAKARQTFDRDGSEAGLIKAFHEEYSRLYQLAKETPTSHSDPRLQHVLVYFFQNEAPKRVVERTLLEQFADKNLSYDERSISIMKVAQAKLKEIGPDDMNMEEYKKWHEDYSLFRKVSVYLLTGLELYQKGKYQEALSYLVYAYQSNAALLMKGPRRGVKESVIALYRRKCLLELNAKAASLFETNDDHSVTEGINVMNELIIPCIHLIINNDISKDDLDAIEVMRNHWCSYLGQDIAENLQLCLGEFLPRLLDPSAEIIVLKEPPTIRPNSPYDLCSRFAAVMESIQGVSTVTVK
# How it was run: as §1
# Chain of USP24 (Q9UPU5 whole entry): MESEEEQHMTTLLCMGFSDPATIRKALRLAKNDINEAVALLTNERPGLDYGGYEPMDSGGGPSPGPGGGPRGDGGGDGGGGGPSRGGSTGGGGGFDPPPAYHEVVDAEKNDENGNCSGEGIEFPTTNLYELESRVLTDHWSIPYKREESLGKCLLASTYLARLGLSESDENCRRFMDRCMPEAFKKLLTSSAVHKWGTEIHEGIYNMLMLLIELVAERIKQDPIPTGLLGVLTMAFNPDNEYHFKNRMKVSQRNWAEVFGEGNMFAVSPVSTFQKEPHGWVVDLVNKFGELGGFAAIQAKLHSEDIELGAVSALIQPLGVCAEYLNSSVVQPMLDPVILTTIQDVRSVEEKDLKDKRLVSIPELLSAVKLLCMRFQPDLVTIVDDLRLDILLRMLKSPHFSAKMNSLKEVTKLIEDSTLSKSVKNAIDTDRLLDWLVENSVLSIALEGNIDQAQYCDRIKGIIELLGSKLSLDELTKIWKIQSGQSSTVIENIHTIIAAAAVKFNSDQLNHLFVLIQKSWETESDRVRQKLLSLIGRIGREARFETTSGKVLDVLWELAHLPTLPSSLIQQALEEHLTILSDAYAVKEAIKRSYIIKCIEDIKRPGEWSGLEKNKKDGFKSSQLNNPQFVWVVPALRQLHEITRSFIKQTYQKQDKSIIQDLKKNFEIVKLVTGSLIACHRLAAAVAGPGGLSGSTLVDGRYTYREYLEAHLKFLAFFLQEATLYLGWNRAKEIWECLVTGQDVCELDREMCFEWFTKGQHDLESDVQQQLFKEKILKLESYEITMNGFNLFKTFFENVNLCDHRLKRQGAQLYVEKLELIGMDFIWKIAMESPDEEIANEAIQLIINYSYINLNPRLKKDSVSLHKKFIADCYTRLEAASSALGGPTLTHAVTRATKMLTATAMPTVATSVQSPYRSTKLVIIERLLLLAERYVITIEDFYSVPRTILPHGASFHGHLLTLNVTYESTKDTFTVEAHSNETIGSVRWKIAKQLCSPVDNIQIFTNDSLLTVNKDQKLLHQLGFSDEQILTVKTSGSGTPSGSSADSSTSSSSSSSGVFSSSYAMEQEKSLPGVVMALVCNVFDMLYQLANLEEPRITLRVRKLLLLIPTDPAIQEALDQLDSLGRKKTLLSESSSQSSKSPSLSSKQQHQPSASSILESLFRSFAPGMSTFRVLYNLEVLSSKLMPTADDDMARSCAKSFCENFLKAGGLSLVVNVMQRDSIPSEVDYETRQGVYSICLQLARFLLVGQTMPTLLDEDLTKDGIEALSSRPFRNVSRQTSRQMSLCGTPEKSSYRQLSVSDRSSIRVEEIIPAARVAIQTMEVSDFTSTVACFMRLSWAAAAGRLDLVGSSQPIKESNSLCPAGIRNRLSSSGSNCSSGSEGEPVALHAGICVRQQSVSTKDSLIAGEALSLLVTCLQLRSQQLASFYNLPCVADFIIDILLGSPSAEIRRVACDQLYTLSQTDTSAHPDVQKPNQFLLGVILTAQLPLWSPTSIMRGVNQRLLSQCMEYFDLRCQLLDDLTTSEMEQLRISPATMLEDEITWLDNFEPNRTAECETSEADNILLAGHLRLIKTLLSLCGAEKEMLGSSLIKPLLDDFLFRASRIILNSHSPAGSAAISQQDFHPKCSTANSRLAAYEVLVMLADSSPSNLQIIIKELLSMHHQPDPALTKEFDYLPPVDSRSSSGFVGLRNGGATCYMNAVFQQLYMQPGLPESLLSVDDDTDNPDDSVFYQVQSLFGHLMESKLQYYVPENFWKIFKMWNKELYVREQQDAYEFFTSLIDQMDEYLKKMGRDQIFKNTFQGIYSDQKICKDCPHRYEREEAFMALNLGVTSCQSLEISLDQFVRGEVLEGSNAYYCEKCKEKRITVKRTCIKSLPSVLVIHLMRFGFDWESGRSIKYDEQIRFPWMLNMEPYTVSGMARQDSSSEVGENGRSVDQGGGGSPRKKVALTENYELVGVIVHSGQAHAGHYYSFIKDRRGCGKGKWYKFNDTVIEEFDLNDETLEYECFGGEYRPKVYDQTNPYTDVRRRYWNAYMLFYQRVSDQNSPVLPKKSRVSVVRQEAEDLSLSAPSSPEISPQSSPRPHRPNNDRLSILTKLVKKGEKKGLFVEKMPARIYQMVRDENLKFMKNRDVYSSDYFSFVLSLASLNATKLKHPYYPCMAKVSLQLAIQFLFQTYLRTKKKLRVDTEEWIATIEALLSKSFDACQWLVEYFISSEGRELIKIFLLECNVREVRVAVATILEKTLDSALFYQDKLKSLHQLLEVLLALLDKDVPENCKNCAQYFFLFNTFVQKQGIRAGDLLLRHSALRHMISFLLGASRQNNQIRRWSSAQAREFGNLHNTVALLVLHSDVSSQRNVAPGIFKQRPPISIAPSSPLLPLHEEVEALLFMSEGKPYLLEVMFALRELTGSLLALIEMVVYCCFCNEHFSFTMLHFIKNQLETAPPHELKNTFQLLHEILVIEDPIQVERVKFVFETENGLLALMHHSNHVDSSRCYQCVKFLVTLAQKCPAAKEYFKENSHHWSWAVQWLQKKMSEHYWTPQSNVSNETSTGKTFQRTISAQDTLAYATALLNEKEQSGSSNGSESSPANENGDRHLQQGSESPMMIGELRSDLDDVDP
structure (smiles),measurement,setting,value
Cc1conc1C1CN(C(=O)CCl)C1,log2 ratio of Biotin-Ahx-Ub-VS probe labelling,[1],-1.19 (active)
same,log2 ratio of Biotin-Ahx-Ub-VS probe labelling,[2],-0.421
same,log2 ratio of Biotin-Ahx-Ub-VS probe labelling,[3],-1.11 (active)
same,log2 ratio of Biotin-Ahx-Ub-VS probe labelling,[4],-0.81
same,log2 ratio of Biotin-Ahx-Ub-VS probe labelling,[5],-1.16 (active)
